# Source: PubChem (several laboratories)
# The full list was thinned out, with hits kept by preference.
# PKA kinase inh – inhibitors of human protein kinase A; inhibition, % at 6 µM; AID 524; P17612; 65,000 compounds, 0.1% hits; PKA Kemptide phosphorylation, Kinase-Glo ATP luminescence;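 active = inhibition above the screen-wide mean inhibition plus 3 SD, cut at about 21% in these data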
# ROCK2 blocker – ROCK2 (human) kinase inhibition | O75116 | purified ROCK2, Kinase-Glo ATP depletion luminescence | inhibition, % at 6 µM | 60,000 compounds, 0.35% hits;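 active = inhibition above the screen-wide mean inhibition plus 3 SD, cut at about 18% in these data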
# D1 mod – D1 dopamine receptor (human) allosteric modulation; B-score at 10 µM; AID 641; HEK293 D1, CRE-luciferase, dopamine EC30 potentiation; actives deviate in either direction; 58,000 compounds, 5.9% hits;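 active = luminescence count or its row- and column-corrected plate score outside the 99.7% band of the plate's sample wells, on either side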
# JNK3 inh – JNK3 (human) kinase inhibition; 60,000 compounds, 0.61% hits; inhibition, % at 8 µM; purified JNK3 kinase activity, HTS; AID 746; P53779; in the data active = inhibition above about 17%
# hDAT+cocaine – changed human dopamine transporter uptake under cocaine IC80; Q01959; LLC-PK1 hDAT cells, [14C]-dopamine uptake with cocaine IC80; actives deviate in either direction; B-score at 10 µM; 110,000 compounds, 1.3% hits;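 active = Z score or B-score, a plate-position-corrected score, falls beyond the plate's 99.7% confidence bounds, in either direction; inactive = both scores lie inside the 99.7% bounds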
# Target sequence (Q01959 whole entry, looked up): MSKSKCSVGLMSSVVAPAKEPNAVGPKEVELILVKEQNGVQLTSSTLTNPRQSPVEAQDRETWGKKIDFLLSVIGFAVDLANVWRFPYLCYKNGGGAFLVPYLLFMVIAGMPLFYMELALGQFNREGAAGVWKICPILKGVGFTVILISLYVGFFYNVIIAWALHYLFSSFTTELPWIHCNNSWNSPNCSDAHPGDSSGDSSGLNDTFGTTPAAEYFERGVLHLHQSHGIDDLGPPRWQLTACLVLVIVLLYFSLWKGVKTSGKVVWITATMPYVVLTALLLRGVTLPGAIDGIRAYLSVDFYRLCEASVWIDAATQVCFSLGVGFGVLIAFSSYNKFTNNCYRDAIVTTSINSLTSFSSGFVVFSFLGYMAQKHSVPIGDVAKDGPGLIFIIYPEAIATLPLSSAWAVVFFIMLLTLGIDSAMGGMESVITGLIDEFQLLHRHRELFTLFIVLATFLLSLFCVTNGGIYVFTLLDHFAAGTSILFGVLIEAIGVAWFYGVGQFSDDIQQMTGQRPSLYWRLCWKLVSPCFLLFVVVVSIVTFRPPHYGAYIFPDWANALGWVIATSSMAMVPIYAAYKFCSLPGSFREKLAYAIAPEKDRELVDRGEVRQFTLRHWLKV
# D1 mod confirm – D1 receptor (human) allosteric modulation, confirmed; 2,200 compounds, 88% hits; shares compounds with D1 mod; AID 642; HEK293 D1 CRE-luciferase, dopamine EC30 potentiation; stronger effect = higher value; luminescence at 10 µM;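 active = luminescence in either of two replicates above the same-plate mean plus 3 SD of the low-dose dopamine control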
# D1 no dopamine – activates D1 CRE-luciferase signal without dopamine present | shares compounds with D1 mod | HEK293 D1 CRE-luciferase, luminescence, no dopamine; stronger effect = higher value | 1,900 compounds, 0.8% hits | AID 646 | luminescence at 10 µM; in the data active = luminescence above about 3900
# Isoprot counter – isoproterenol response counter-screen activity for D1 modulators; calls only at 10 µM; 2,200 compounds, 63% hits; AID 647; shares compounds with D1 mod; HEK293 D1 CRE-luciferase, isoproterenol EC30 counter-screen;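 active = luminescence in either replicate above plate mean of wells with a partly effective reference agonist dose plus 3 SD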;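 also: isoproterenol raises cAMP through native beta-adrenoceptor Gs so signal bypasses D1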
# Hits are given with their value; 0 = inactive; - = no result shown; + = active, no number.
SMILES,PKA kinase inh,ROCK2 blocker,D1 mod,JNK3 inh,hDAT+cocaine,D1 mod confirm,D1 no dopamine,Isoprot counter
COc1ncnc2c1oc1nc(C(C)C)c3c(c12)CC(C)(C)OC3,0,0,8.71,0,0,20880,0,+
CCCSc1oc(-c2ccco2)nc1S(=O)(=O)c1ccccc1,0,0,17.1,0,0,14944,0,+
CCn1c(=O)c(C(=O)NCc2ccc(OC)c(OC)c2)c(O)c2ccccc21,0,0,0,0,0,-,-,-
COC(=O)c1sccc1NC(=O)c1ccc(Cl)s1,0,0,0,0,0,-,-,-
O=C(OCCN1C(=O)CCC1=O)c1ccc(S(=O)(=O)N2CCCCC2)cc1,0,0,0,0,0,-,-,-
Cc1cc(-n2nc(C)cc2C)nc(NS(=O)(=O)c2ccccc2)n1,0,-,3.79,-,0,10456,0,0
NC(=O)COc1ccc(NC(=O)OCc2ccccc2)cc1,0,0,5.6,0,0,10828,0,0
CCOc1ccc(N/C(SC)=C(/C#N)C(N)=O)cc1,0,-,5,-,0,6796,0,0
Cc1cc(-c2ccco2)n(-c2ccccc2)n1,0,0,5.9,0,0,13928,0,+
CCCS(=O)(=O)c1c(S(=O)(=O)CCC)c2c3ccccc3ccn2c1C(=O)OC,-,-,-,-,0,-,-,-
COC(=O)CSC1=C(C#N)C(c2cccc(OC)c2)CC(=O)N1 (configuration not stated),0,0,1.9,0,0,0,0,0
Cc1ccc(CNc2ccc(N3CCOCC3)c(C(=O)O)c2)s1,0,0,0,0,0,-,-,-
O=C(Nc1ccc(F)cc1)N1CCOCC1,0,0,5.36,0,0,0,0,0
Cc1cccc(Cc2c(C)nc3c(C(=O)NCc4ccco4)cnn3c2C)c1,0,0,3.89,0,0,8112,0,0
CCCc1[nH]nc2c1C(c1ccc(OC)cc1OC)C(C#N)=C(N)O2 (configuration not stated),0,0,7.7,0,0,14308,0,+
CCOC(=O)c1[nH]c2ccc(OC)cc2c1NC(=O)c1nonc1C,0,0,8.7,0,0,12456,-,+
CCCCCC(=O)NC(=S)Nc1ccc(N2CCCCC2)c(Cl)c1,-,-,-,-,0,-,-,-
CCOC(=O)N1CCN(C(c2ccc(C)cc2)c2sc3nc(C)nn3c2O)CC1 (configuration not stated),0,0,0,0,0,-,-,-
N#Cc1c(-c2ccccc2Cl)cc(C2CC2)nc1N,0,0,15,0,0,20296,0,+
CCOC(=O)c1cn(-c2ccccc2)nc1-c1cccnc1,0,0,23,0,0,27848,0,+
CC(C)(C)c1cnnn1-c1ccc(C(=O)CCl)cc1,-,-,-,-,0,-,-,-
COCCn1nnnc1SCC(=O)c1ccccc1,0,0,0,0,0,-,-,-
CC1CCc2sc3ncnc(N4CCOCC4)c3c2C1 (configuration not stated),0,0,19.1,0,0,14216,0,+
O=C(O)c1ccc(COc2ccc(CO)cc2Cl)cc1,0,0,0,0,0,-,-,-
CCOC(=O)c1c(C)c(C(=O)Nc2cc(OC)ccc2OC)c(C)n1CC,0,0,3.14,0,0,7504,0,+
SMILES,PKA kinase inh,ROCK2 blocker,D1 mod,JNK3 inh,hDAT+cocaine,D1 mod confirm,D1 no dopamine,Isoprot counter
N#Cc1ccccc1Cn1c(-c2cscn2)nc2ccccc21,0,0,13,0,0,15376,0,+
CC1CC(C)CN(C2CCN(Cc3cccnc3)CC2)C1 (configuration not stated),-,-,-,-,0,-,-,-
CCN(c1nc(C)cc(OC)n1)S(=O)(=O)c1ccccc1,-,-,-,-,0,-,-,-
COC(=O)c1cn(-c2ccccc2)nc1-c1ccccc1,-,-,-,-,0,-,-,-
O=C(c1cccnc1)N(Cc1ccccc1)c1ccccc1,0,0,6.8,0,0,15108,0,+
O=C(COc1ccccc1)Nc1ccc(CSc2ccccc2)cc1,-,-,-,-,0,-,-,-
Cc1cccc(OCc2nnc(SCC(=O)N3c4ccccc4CC3C)n2C)c1C (configuration not stated),-,-,-,-,0,-,-,-
COC(=O)Nc1ccc(OCc2ccccc2)cc1,0,0,0,0,0,-,-,-
CC(C)(C)c1cc(NC(=O)CCSc2nnc3ccccn23)cc(C(C)(C)C)c1,-,-,-,-,0,-,-,-
C=CCSc1ncccc1C(=O)NCc1ccccc1,0,0,24.9,0,0,20632,0,+
O=C1NCCN1Cc1ccc(F)cc1,-,-,-,-,0,-,-,-
